Here are results for 14 compounds from PubChem BioAssay (NCATS).

Records with an inconclusive call do not appear. Activity calls are given as the source filed them. Calls follow the shape of the dose curve; as a rule, active = well fitted inhibition curve with a large enough effect; inconclusive = small, poorly fitted or top-dose-only effect; inactive = flat fitted curve, though single readings scatter.
Potency is read from the fitted curve at half-maximal effect.

The first experiment relates to CP315. Nature of the experiment: qHTS profiling for inhibitors of Plasmodium falciparum proliferation (AID 504749). Also: nearly all actives have a fitted effect of over 60% in size.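 As to activity, negative = inhibition: 0% = DMSO vehicle and full inhibition = artemisinin control.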 Conditions: P. falciparum in erythrocytes, SYBR Green DNA, 72 h; series mostly up to 28.7 µM; activity, negative = inhibition: at the top concentration. In outline: (§1)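 Three-day growth assay of blood-stage parasites in erythrocytes (0.3% parasitemia, 2.5% hematocrit) at 37 C, 5% CO2, quantified by SYBR Green DNA staining after overnight detergent lysis.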
As to `COC(=O)C[C@](O)(CCCC(C)(C)O)C(=O)O[C@@H]1C(OC)=C[C@]23CCCN2CCc2cc4c(cc2[C@H]13)OCO4`, the Potency was 0.0239 µM (active).
For the compound `CC=CC1=C(C(=O)O)N2C(=O)[C@H](NC(=O)[C@H](N)c3ccc(O)cc3)[C@@H]2SC1`, the “activity, negative = inhibition” value is -5.28% (inactive).
Regarding `C[C@H]1C[C@@H]2[C@@H]([C@@H](O)C[C@@]3(C)[C@H]2CC[C@]3(O)C(=O)CO)[C@@]2(C)C=CC(=O)C=C12`, the “activity, negative = inhibition” value is -4.11% [at 12.8 µM] (inactive).
On the same count and under the same terms, to `O=c1[nH]c(=O)n(C2CCCO2)cc1F` (centres undefined) belongs -0.609% (inactive).
With `Nc1ccn([C@@H]2CS[C@H](CO)O2)c(=O)n1`, the Potency entry is “inactive”.
Turning to `CN1c2cc(O)c(N=NC(N)=O)cc2CC1S(=O)(=O)O` (centres undefined), the “activity, negative = inhibition” value was 2.59% (inactive).
Consider `CC[C@H]1CN2CCc3cc(OC)c(OC)cc3[C@H]2C[C@@H]1C[C@@H]1NCCc2cc(OC)c(OC)cc21`, for which the Potency is 0.757 µM (active).
Take `Nc1ccn([C@@H]2O[C@H](CO)[C@H](O)C2(F)F)c(=O)n1`: the Potency is 8.49 µM (active).
With `O=C(O)CO.[NH2-].[NH2-].[Pt+2]`, the “activity, negative = inhibition” value was 1.33% (inactive).
Turning to `COC(=O)C1=C(C)NC(C)=C(C(=O)OCCN2CCN(C(c3ccccc3)c3ccccc3)CC2)C1c1cccc([N+](=O)[O-])c1` (centres undefined), the Potency was 4.78 µM (active).
On to `COc1c(N2C[C@@H]3CCCN[C@H]3C2)c(F)cc2c(=O)c(C(=O)O)cn(C3CC3)c12`, for which the “activity, negative = inhibition” value was 1.37% (inactive).
Regarding `CCC1=C[C@@H]2CN(C1)Cc1c([nH]c3ccccc13)[C@@](C(=O)OC)(c1cc3c(cc1OC)N(C)[C@@H]1[C@@](O)(C(=O)OC)[C@H](OC(C)=O)[C@]4(CC)C=CCN5CC[C@]31[C@@H]54)C2`, the Potency is 3.79 µM (active).

The next experiment deals with CP325. Described as above. The conditions noted are these: P. falciparum in erythrocytes, SYBR Green DNA, 72 h; series mostly up to 28.7 µM; activity, negative = inhibition: at the top concentration. In outline:
as §1
As to `COC(=O)C[C@](O)(CCCC(C)(C)O)C(=O)O[C@@H]1C(OC)=C[C@]23CCCN2CCc2cc4c(cc2[C@H]13)OCO4`, the Potency was 0.0338 µM (active).
Take `CC=CC1=C(C(=O)O)N2C(=O)[C@H](NC(=O)[C@H](N)c3ccc(O)cc3)[C@@H]2SC1`: the “activity, negative = inhibition” value was 0.651% (inactive).
Consider `COc1cc(C(=O)NS(=O)(=O)c2ccccc2C)ccc1Cc1cn(C)c2ccc(NC(=O)OC3CCCC3)cc12`, for which the “activity, negative = inhibition” value is -6.86% (inactive).
As to `C[C@H]1C[C@@H]2[C@@H]([C@@H](O)C[C@@]3(C)[C@H]2CC[C@]3(O)C(=O)CO)[C@@]2(C)C=CC(=O)C=C12`, the “activity, negative = inhibition” value is -8.05% [at 12.8 µM] (inactive).
Regarding `O=c1[nH]c(=O)n(C2CCCO2)cc1F` (centres undefined), the “activity, negative = inhibition” value is -5.8% (inactive).
As for `Nc1ccn([C@@H]2CS[C@H](CO)O2)c(=O)n1`, the Potency entry was “inactive”.
Turning to `CN1c2cc(O)c(N=NC(N)=O)cc2CC1S(=O)(=O)O` (centres undefined), the “activity, negative = inhibition” value is -3.64% (inactive).
Consider `CC[C@H]1CN2CCc3cc(OC)c(OC)cc3[C@H]2C[C@@H]1C[C@@H]1NCCc2cc(OC)c(OC)cc21`, for which the Potency is 0.478 µM (active).
With `Nc1ccn([C@@H]2O[C@H](CO)[C@H](O)C2(F)F)c(=O)n1`, the Potency was 2.39 µM (active).
Turning to `O=C(O)CO.[NH2-].[NH2-].[Pt+2]`, the “activity, negative = inhibition” value is -0.441% (inactive).
With `COC(=O)C1=C(C)NC(C)=C(C(=O)OCCN2CCN(C(c3ccccc3)c3ccccc3)CC2)C1c1cccc([N+](=O)[O-])c1` (centres undefined), the Potency is 3.79 µM (active).
As for `COc1c(N2C[C@@H]3CCCN[C@H]3C2)c(F)cc2c(=O)c(C(=O)O)cn(C3CC3)c12`, the “activity, negative = inhibition” value was -9.42% (inactive).
In the case of `CCC1=C[C@@H]2CN(C1)Cc1c([nH]c3ccccc13)[C@@](C(=O)OC)(c1cc3c(cc1OC)N(C)[C@@H]1[C@@](O)(C(=O)OC)[C@H](OC(C)=O)[C@]4(CC)C=CCN5CC[C@]31[C@@H]54)C2`, the Potency is 3.79 µM (active).
Take `Nc1ccc(S(=O)(=O)Nc2ncccn2)cc1`: the “activity, negative = inhibition” value was -1.72% [at 12.8 µM] (inactive).

The next experiment concerns CP329. The description is as above. The conditions noted are these: P. falciparum in erythrocytes, SYBR Green DNA, 72 h; series mostly up to 28.7 µM; activity, negative = inhibition: at the top concentration. In short, it runs like this:
as §1
As for `CC=CC1=C(C(=O)O)N2C(=O)[C@H](NC(=O)[C@H](N)c3ccc(O)cc3)[C@@H]2SC1`, the “activity, negative = inhibition” value is 3.48% (inactive).
On to `COc1cc(C(=O)NS(=O)(=O)c2ccccc2C)ccc1Cc1cn(C)c2ccc(NC(=O)OC3CCCC3)cc12`, for which the “activity, negative = inhibition” value is -20.4% (inactive).
Consider `C[C@H]1C[C@@H]2[C@@H]([C@@H](O)C[C@@]3(C)[C@H]2CC[C@]3(O)C(=O)CO)[C@@]2(C)C=CC(=O)C=C12`, for which the “activity, negative = inhibition” value is -0.397% [at 12.8 µM] (inactive).
`O=c1[nH]c(=O)n(C2CCCO2)cc1F` (centres undefined): the “activity, negative = inhibition” value was 3.94% (inactive).
On to `Nc1ccn([C@@H]2CS[C@H](CO)O2)c(=O)n1`, for which the Potency result is “inactive”.
`CN1c2cc(O)c(N=NC(N)=O)cc2CC1S(=O)(=O)O` (centres undefined): the “activity, negative = inhibition” value is 0.941% (inactive).
For `CC[C@H]1CN2CCc3cc(OC)c(OC)cc3[C@H]2C[C@@H]1C[C@@H]1NCCc2cc(OC)c(OC)cc21`, the Potency is 0.379 µM (active).
On the same count and under the same terms, as for `Nc1ccn([C@@H]2O[C@H](CO)[C@H](O)C2(F)F)c(=O)n1`, the figure is 5.36 µM (active).
Regarding `O=C(O)CO.[NH2-].[NH2-].[Pt+2]`, the “activity, negative = inhibition” value is 2.03% (inactive).
Take `COC(=O)C1=C(C)NC(C)=C(C(=O)OCCN2CCN(C(c3ccccc3)c3ccccc3)CC2)C1c1cccc([N+](=O)[O-])c1` (centres undefined): the Potency is 4.78 µM (active).
Turning to `COc1c(N2C[C@@H]3CCCN[C@H]3C2)c(F)cc2c(=O)c(C(=O)O)cn(C3CC3)c12`, the “activity, negative = inhibition” value is 2.42% (inactive).
On to `CCC1=C[C@@H]2CN(C1)Cc1c([nH]c3ccccc13)[C@@](C(=O)OC)(c1cc3c(cc1OC)N(C)[C@@H]1[C@@](O)(C(=O)OC)[C@H](OC(C)=O)[C@]4(CC)C=CCN5CC[C@]31[C@@H]54)C2`, for which the Potency was 3.01 µM (active).
Take `Nc1ccc(S(=O)(=O)Nc2ncccn2)cc1`: the “activity, negative = inhibition” value was 3.02% [at 12.8 µM] (inactive).
